From PubChem BioAssay (NCI) come the findings set out here.

Among the test systems are DU-145 prostate; K-562 leukemia; MALME-3M melanoma; MDA-MB-231 breast; RXF 393 renal; SF-268 CNS; SF-295 CNS; SF-539 CNS; UACC-257 melanoma; M14 melanoma.
What all share (experiment): NCI-60 one-dose screen, 48 h (100 = growth as untreated, 0 = no growth, -100 = all killed)
Common to all, as to settings: 10 µM unless noted

This is part of a sample that, as a whole, favours compounds with a hit. Of some 83,000 tested, about 20% had one in any assay.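 Method: cells in 96-well plates; compound added at one concentration; 48 h incubation; percent growth measured; values under 10 scored active.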 Unmarked numbers belong to inactive results. The source made the active and inactive calls.

As to `Nc1cc(O)cc2cccnc12`, the growth is 107% in the assay with DU-145 prostate; 88% with K-562 leukemia; 89.8% in the assay on MALME-3M melanoma; 78.5% in the assay with MDA-MB-231 breast; 135% in the assay with RXF 393 renal; 107% in the assay with SF-268 CNS. The growth in the assay on SF-295 CNS is 95.4%; in the assay with SF-539 CNS, 101%; with UACC-257 melanoma, 91.2%; with M14 melanoma, 83.8%.
Consider `NS(=O)(=O)c1ccc(-n2ncc3c(=O)[nH]c(CN4CCN(c5cc6c(cc5F)c(=O)c(C(=O)O)cn6C5CC5)CC4)nc32)cc1`, for which the growth with DU-145 prostate is 110%; in the assay with K-562 leukemia, 95.8%; with MALME-3M melanoma, 105%; in the assay with MDA-MB-231 breast, 85.8%; in the assay on RXF 393 renal, 98.2%; in the assay on SF-268 CNS, 91.6%. Besides, the growth was 91.8% in the assay with SF-295 CNS, 97% in the assay on SF-539 CNS, 105% in the assay on UACC-257 melanoma and 92.9% in the assay on M14 melanoma.
For `CCOC(=O)c1cnc2ccc(Br)cc2c1Nc1cccc(S(=O)(=O)NC)c1`, the growth was 103% with DU-145 prostate; 100% in the assay on K-562 leukemia; 99.1% in the assay with MALME-3M melanoma; 95.4% in the assay on MDA-MB-231 breast; 99.5% in the assay with RXF 393 renal; 94.9% in the assay with SF-268 CNS. For the same molecule, the growth in the assay on SF-295 CNS is 94.2%; with SF-539 CNS, 98.2%; with UACC-257 melanoma it was 114%; in the assay with M14 melanoma, 114%.
In the case of `Nc1c(C(=O)Nc2cccc3c2OCCO3)sc2nc3c(cc12)CN(Cc1ccccc1)CC3`, the growth with DU-145 prostate is 86%; in the assay with K-562 leukemia it was 20.1%; in the assay on MALME-3M melanoma, 68.1%; in the assay with MDA-MB-231 breast it was 66.4%; with RXF 393 renal it was 71.8%; with SF-268 CNS, 74.2%. Besides, the growth is 39.7% in the assay on SF-295 CNS, 65.2% in the assay with SF-539 CNS, 83% in the assay with UACC-257 melanoma and 54.6% in the assay on M14 melanoma.
In the case of `CCN(CC)Cc1cc(Nc2c3ccc(Cl)cc3nc3c(C)cccc23)ccc1O`, the growth with DU-145 prostate was 2.09% (active); in the assay on K-562 leukemia it was -31% (active); in the assay on MALME-3M melanoma, -87% (active); in the assay with MDA-MB-231 breast, -48.6% (active); in the assay with RXF 393 renal it was -74.3% (active); in the assay on SF-268 CNS, -79.8% (active). Further, the growth in the assay with SF-295 CNS was -43.6% (active); in the assay with SF-539 CNS, -96.5% (active); with UACC-257 melanoma, -85.2% (active); in the assay on M14 melanoma, -88.5% (active).
Take `COc1ccccc1/C=C(/C(=O)c1ccccc1)c1ccccc1`: the growth with DU-145 prostate was 110%; in the assay with K-562 leukemia it was 86.6%; with MALME-3M melanoma, 135%; in the assay on MDA-MB-231 breast, 98.6%; in the assay with RXF 393 renal, 105%; in the assay with SF-268 CNS it was 97.8%. Besides, the growth with SF-295 CNS was 104%; with SF-539 CNS, 106%; with UACC-257 melanoma, 93.4%; in the assay with M14 melanoma, 101%.
For the molecule `COc1cc(NC(N)=NCC(C)(C)COc2ccc(C(F)(F)F)cc2)cnc1C#N`, the growth was 81.6% with DU-145 prostate; 34.5% in the assay on K-562 leukemia; 57.6% in the assay with MALME-3M melanoma; 57% in the assay on MDA-MB-231 breast; 41% in the assay with RXF 393 renal; 50.4% in the assay on SF-268 CNS. The growth in the assay with SF-295 CNS was 82.9%; in the assay with SF-539 CNS, 72%; in the assay on UACC-257 melanoma, 69.1%; with M14 melanoma it was 45.6%.
Turning to `COc1cc(/C=N\NC(=O)CN2CCN(c3cc4c(cc3F)c(=O)c(C(=O)N/N=C/c3ccc(O)c(OC)c3)cn4C3CC3)CC2)ccc1O`, the growth was 66.3% in the assay with DU-145 prostate; 40.5% in the assay on K-562 leukemia; 62.4% in the assay with MALME-3M melanoma; 59.5% in the assay on MDA-MB-231 breast; 86.9% in the assay on RXF 393 renal; 59.4% in the assay with SF-268 CNS. Besides, the growth is 90.5% in the assay on SF-295 CNS, 86.9% in the assay on SF-539 CNS, 41% in the assay with UACC-257 melanoma and 80% in the assay with M14 melanoma.
`CCCCCCCCCc1cc(CN2CCCCC2)c(O)c(CN2CCCCC2)c1`: the growth in the assay on DU-145 prostate was 66.4%; with K-562 leukemia, 31.8%; with MALME-3M melanoma, 75.1%; in the assay with MDA-MB-231 breast it was 30.9%; with RXF 393 renal, 78.3%; in the assay on SF-268 CNS, 71.7%. In addition, the growth with SF-295 CNS is 64.6%; in the assay on SF-539 CNS it was 60.9%; with UACC-257 melanoma, 58.8%; in the assay with M14 melanoma, 68.3%.
As to `OC(c1cc(-c2ccccc2)nc2ccc(Cl)cc12)C1CCCCN1` (stereo not given), the growth in the assay on DU-145 prostate was 60.1%; with K-562 leukemia, -18.4% (active); in the assay with MALME-3M melanoma, -41.3% (active); in the assay with MDA-MB-231 breast it was -30.5% (active); in the assay with RXF 393 renal it was 56.3%; in the assay on SF-268 CNS, 60.7%. Also, the growth was 96.2% with SF-295 CNS, 67.5% in the assay with SF-539 CNS, 70.9% in the assay with UACC-257 melanoma and -66.3% (active) with M14 melanoma.
Take `CN1CCN(Cc2ccc(NC(=O)c3[nH]ncc3Nc3ncnc4[nH]ccc34)cc2)CC1`: the growth in the assay on DU-145 prostate is 3.78% (active); with K-562 leukemia it was 5.62% (active); with MALME-3M melanoma, -23.3% (active); with MDA-MB-231 breast it was 0.311% (active); with RXF 393 renal, -70.2% (active); with SF-268 CNS, -6.72% (active). Further, the growth was 9.36% (active) in the assay on SF-295 CNS, -65% (active) with SF-539 CNS, 15.7% in the assay on UACC-257 melanoma and 0.163% (active) in the assay with M14 melanoma.
As to `O=C1/C(=C/c2ccc(F)cc2)CN(C(=O)CCN2CCC(=NO)CC2)C/C1=C\c1ccc(F)cc1`, the growth is -28% (active) in the assay with DU-145 prostate; 5.22% (active) in the assay with K-562 leukemia; -22.4% (active) in the assay on MALME-3M melanoma; -55.6% (active) in the assay on MDA-MB-231 breast; -81% (active) with RXF 393 renal; -23% (active) in the assay with SF-268 CNS. The growth was -28.9% (active) in the assay on SF-295 CNS, -63% (active) in the assay with SF-539 CNS, -19.1% (active) in the assay on UACC-257 melanoma and -10.6% (active) in the assay with M14 melanoma.
`O=C1/C(=C/c2ccc(Cl)c(Cl)c2)CN(C(=O)CCN2CCC(=NO)CC2)C/C1=C\c1ccc(Cl)c(Cl)c1`: the growth in the assay with DU-145 prostate is -82.8% (active); with K-562 leukemia it was -27% (active); with MALME-3M melanoma, -81.7% (active); in the assay on MDA-MB-231 breast, -90.5% (active); with RXF 393 renal, -88.8% (active); with SF-268 CNS, -82.6% (active). Moreover, the growth with SF-295 CNS was -88.5% (active); with SF-539 CNS, -93.7% (active); in the assay on UACC-257 melanoma it was -85.5% (active); in the assay on M14 melanoma, -49.7% (active).
For the molecule `OC(c1cccc(C(F)(F)F)c1)c1cnccc1NC1CCCCCC1` (stereo not given), the growth with DU-145 prostate is 71.6%; with K-562 leukemia, 3.23% (active); in the assay on MALME-3M melanoma, -77.7% (active); in the assay on MDA-MB-231 breast it was 10.6%; in the assay with RXF 393 renal it was 32.3%; in the assay with SF-268 CNS it was 60.5%. In addition, the growth in the assay on SF-295 CNS is 14.2%; with SF-539 CNS it was 74.2%; in the assay with UACC-257 melanoma it was 39.5%; in the assay on M14 melanoma, -21.8% (active).
